High-throughput results (PubChem)
AmpC inh no detg = blocks E. coli AmpC beta-lactamase in detergent-free assay. 330,000 tested, 0.52% active. AmpC nitrocefin hydrolysis, absorbance 480 nm, 0.0001% Triton. Potency, µM (series often up to 57.1 µM), for inactives: top-dose activity change, negative = inhibition, most hits filed as inhibitors. P00811;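 further: plate controls were no compound for no effect and no enzyme for full effect; nearly all actives have a fitted effect of over 20% in size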
Target sequence (P00811 whole entry, looked up): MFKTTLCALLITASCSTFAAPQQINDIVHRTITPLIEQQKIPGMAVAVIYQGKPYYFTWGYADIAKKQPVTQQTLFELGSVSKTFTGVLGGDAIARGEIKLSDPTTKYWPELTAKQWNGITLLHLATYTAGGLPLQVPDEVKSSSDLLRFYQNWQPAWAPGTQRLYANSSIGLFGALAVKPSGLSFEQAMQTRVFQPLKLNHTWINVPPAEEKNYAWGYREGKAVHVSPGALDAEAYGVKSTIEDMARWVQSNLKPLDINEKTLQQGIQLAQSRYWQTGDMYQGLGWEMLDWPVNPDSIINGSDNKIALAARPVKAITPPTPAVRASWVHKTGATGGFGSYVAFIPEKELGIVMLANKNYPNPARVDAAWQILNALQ
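20 mM phosphate pH 7.0 + 0.01% (detergent screen) or 0.0001% Triton X-100; 5.3 nM AmpC reagent; cpd preinc 15 min RT; nitrocefin (800 uM stock) to start; A480 q20 s × 4 min; Activity was normalised to no-enzyme and no-compound control wells.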
RE007 growth inh = less growth of the S. pombe RE007 Vpr strain | S. pombe RE007 Vpr strain, BacTiter-Glo ATP luminescence, 24 h | Potency, µM (series often up to 92.2 µM), for inactives: at the highest dose activity change, negative = less growth, most hits filed as inhibitors | 360,000 tested, 0.21% active | AID 651644; active means well fitted falling curve with a large enough effect; inconclusive means small, poorly fitted or top-dose-only effect; inactive means no such curve, though single readings can be large or run the other way; further: nearly all actives have a fitted effect of over 50% in size
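Fission yeast strain RE007, carrying one chromosomally integrated HIV-1 vpr copy, was seeded at OD 0.01 in PMG+AL medium with 23 nL pinned compound. After 24 h at 30 °C and 99% humidity, viability was read by BacTiter-Glo luminescence.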
Tb PYK inh = blocks Trypanosoma brucei pyruvate kinase. Potency, µM (highest dose often 76.8 µM), for the others: at the top dose activity, negative = inhibition, most hits filed as inhibitors. 410,000 tested, 0.12% active. TbPYK enzyme, Kinase-Glo Plus ATP luminescence, 45 min; further: nearly all actives have a fitted effect of over 50% in size
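T. brucei PYK with substrate was exposed to pin-transferred compounds across a concentration series, then started with 130 uM ADP (final). After 45 min at room temperature, Kinase-Glo Plus luminescence was read, normalized and curve-fitted.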
Giardia FBPA inh-1 = blocks Giardia fructose-bisphosphate aldolase activity; A8B2U2; purified Giardia FBPA; Potency, µM (titrated, usually from 59.6 µM), inactives show at the top dose activity, negative = inhibition, actives largely listed as inhibitors; 290,000 tested, 0.71% active; further: nearly all actives have a fitted effect of over 55% in size
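40 nM FBPA preincubated 10 min at RT with compound (up to 57.5 uM final), then substrate plus GAPDH/TPI/NAD/arsenate coupling and diaphorase/resazurin added. Fluorescence read after 20 min at RT, 525/598 nm.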
AmpC inh detg = AmpC beta-lactamase inhibition with detergent present; P00811; AmpC hydrolysis of nitrocefin, absorbance 480 nm, 0.01% Triton; Potency, µM (top dose mostly 114 µM), for the others: top-dose activity change, negative = inhibition, hits mostly inhibitors; 370,000 tested, 0.041% active;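 further: 0% = no-compound wells and -100% = no-enzyme wells; nearly all actives have a fitted effect of over 25% in size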
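AmpC (5.3 nM in the dispensed reagent) in 20 mM phosphate pH 7.0 with 0.01% (detergent screen) or 0.0001% Triton X-100 was preincubated with compounds for 15 min at room temperature. Nitrocefin was then added from an 800 uM solution, and hydrolysis was followed at 480 nm.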
LmPK inhibitor = LmPK (Leishmania mexicana) enzyme inhibition; Q27686; purified LmPK, Kinase-Glo ATP luminescence, 1 h; Potency, µM (series often up to 57.5 µM), inactives show top-dose activity change, negative = inhibition, hits mostly inhibitors; 290,000 tested, 0.37% active; AID 1721
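qHTS format; LmPK 0.1 nM; substrates PEP 0.5 mM and ADP 0.1 mM. One-hour room-temperature incubation, then coupled luciferase luminescence; 0.5 nM enzyme wells mark activation.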
Giardia growth = blocks growth of Giardia lamblia trophozoites; Potency, µM (doses to about 57.5 µM), without a hit: top-dose activity change, negative = inhibition, usual class: inhibitors; AID 2785; 1,500 tested, 5% active; Giardia lamblia trophozoite growth inhibition; shares compounds with Giardia FBPA inh-1;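 further: trophozoites exposed to compound for 48 h at 37 °C; nearly all actives have a fitted effect of over 70% in size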
Mammal cell tox = mammalian cytotoxicity of Giardia aldolase inhibitor hits; 1,500 tested, 4% active; mammalian cell viability counter-screen, qHTS; shares compounds with Giardia FBPA inh-1; Potency, µM (titrated, usually from 57.5 µM), for the others: at the top dose viability change, negative = toxicity, actives largely listed as inhibitors;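 further: Chinese hamster ovary cells used as mammalian cytotoxicity surrogate; viability measured as cellular ATP by luminescence; compound exposure lasted 48 h before reading; nearly all actives have a fitted effect of over 60% in size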
Giardia FBPA inh-2 = confirmation of Giardia fructose-bisphosphate aldolase inhibitors; shares compounds with Giardia FBPA inh-1; purified Giardia aldolase enzyme activity, qHTS; Potency, µM (doses to about 57.5 µM), without a hit: at the highest dose activity change, negative = inhibition, hits mostly inhibitors; 1,500 tested, 5% active; AID 2787; further: nearly all actives have a fitted effect of over 45% in size
Rabbit FBPA inh = selectivity test for Giardia aldolase inhibitors: rabbit aldolase. Rabbit muscle FBPA enzyme inhibition, selectivity counter-screen. shares compounds with Giardia FBPA inh-1. 1,500 tested, 4% active. AID 2794. Potency, µM (highest dose often 57.5 µM), for inactives: at the highest dose activity, negative = inhibition, most hits filed as inhibitors; further: nearly all actives have a fitted effect of over 60% in size
Target sequence (P00883 whole entry, looked up): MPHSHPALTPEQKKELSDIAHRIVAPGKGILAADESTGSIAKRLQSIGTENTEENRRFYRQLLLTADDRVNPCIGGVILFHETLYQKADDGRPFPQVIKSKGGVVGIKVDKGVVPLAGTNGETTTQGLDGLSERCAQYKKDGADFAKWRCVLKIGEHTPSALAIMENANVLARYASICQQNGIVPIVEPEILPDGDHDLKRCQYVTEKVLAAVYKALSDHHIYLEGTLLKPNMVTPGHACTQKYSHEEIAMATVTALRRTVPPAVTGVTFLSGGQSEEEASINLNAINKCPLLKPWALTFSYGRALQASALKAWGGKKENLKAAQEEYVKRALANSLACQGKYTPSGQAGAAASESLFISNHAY
GAPDH coupling = GAPDH inhibition flagged for Giardia aldolase hits; GAPDH coupling enzyme counterscreen, biochemical, qHTS; 1,500 tested, 6% active; Potency, µM (top dose mostly 57.5 µM), for inactives: top-dose activity change, negative = inhibition, most hits filed as inhibitors; shares compounds with Giardia FBPA inh-1; further: nearly all actives have a fitted effect of over 55% in size
Active calls of the source: *; ? = inconclusive; nt = no result given; [ ] = dose if it differs, or a comment. Only some compounds are listed: those with a hit (about 1.4% of all), similar ones and a draw of the others. Unless noted, the call rests on the fitted dose curve; in most records, active means well fitted curve in the direction sought with a large enough effect; inconclusive means small, poorly fitted or top-dose-only effect, or another doubt; inactive means no such curve, though single readings can be large; an effect the other way counts as inactive or inconclusive. Unless noted, on the % scale 0 is the no-effect control and ±100 the full control effect; potency means the concentration at half of the fitted maximal effect.

SMILES	AmpC inh no detg	RE007 growth inh	Tb PYK inh	Giardia FBPA inh-1	AmpC inh detg	LmPK inhibitor	Giardia growth	Mammal cell tox	Giardia FBPA inh-2	Rabbit FBPA inh	GAPDH coupling
COc1cccc(C(=O)Nc2ccccc2)c1	-11%	-17%	-12%	4%	-13%	?	nt	nt	nt	nt	nt
Cc1nc(-n2ncc(C#N)c2N)c2c3c(sc2n1)CCC3	-25%	-8%	-5%	-7%	?	-4%	nt	nt	nt	nt	nt
CCOc1ccccc1CNCc1cccn1-c1nnc(N2CCN(c3ccccc3)CC2)s1	nt	nt	2%	nt	-12%	nt	nt	nt	nt	nt	nt
CN1/C(=C\C(=O)CSc2cccc[n+]2[O-])C(C)(C)c2ccccc21	1%	8%	1%	11µM*	4%	3%	-21%	24%	-3%	7%	2%
CCc1ccc(NC(=O)Cn2c(=O)n(CC3CCCO3)c(=O)c3cc(OC)c(OC)cc32)cc1 (stereo not drawn)	nt	nt	-6%	nt	0%	nt	nt	nt	nt	nt	nt
CCCOc1ccc(Oc2nc(NCC(C)C)nc(N(C)C)n2)nn1	nt	nt	4%	nt	14%	nt	nt	nt	nt	nt	nt
CCCn1c(C(C)NC(=O)c2ccccc2)n[nH]c1=S (stereo not drawn)	2%	-13%	?	19%	-3%	-2%	nt	nt	nt	nt	nt
Nc1c2c(nc3ccc(Br)cc13)N(C1CCCCC1)CC2	-28%	nt	nt	18µM*	-15%	-3%	5µM*	-28%	-4%	-4%	-10%
O=C(NC(=S)Nc1cccnc1Cl)c1ccc(Cl)cc1	-39%	?	-2%	13µM*	3%	0%	-21%	-5%	2%	4%	-1%
Cc1cnc(C(=O)Nc2nccs2)cn1	-6%	-13%	-14%	20µM*	-9%	-22%	-9%	18%	3%	2%	11%
COc1cc(OC)cc(C(=O)NNC(=S)NC(=O)c2cccnc2)c1	-5%	6%	-3%	2µM*	-1%	3%	16µM*	7%	13%	9%	14%
CCOc1cc(/C=N/NC(N)=O)ccc1OC(=O)c1ccc(C)cc1	33%	nt	nt	-1%	-1%	6%	nt	nt	nt	nt	nt
CN(C)S(=O)(=O)c1ccc(NC(=S)NC(=O)c2cccs2)cc1	-34%	-23%	-2%	18µM*	10%	7%	-9%[10.4 µM]	-17%	7%	5%	11%
Cc1ccc(-c2nc3ccc(C(=O)O)cc3nc2-c2ccc(C)cc2)cc1	-30%	2%	-2%	nt	-10%	7%	nt	nt	nt	nt	nt
CN(C)C(=O)CNc1n[nH]c(=S)[nH]c1=O	-7%	-3%	-10%	16µM*	10%	8%	?	4%	3%	3%	7%
COc1ccccc1NC(=O)Cn1c(=O)n(Cc2ccccc2)c(=O)c2c1c1cc(C)ccc1n2C	nt	nt	-1%	nt	7%	nt	nt	nt	nt	nt	nt
COc1ccc(C)cc1NC(=O)C(NCC(O)c1ccccc1)c1ccccc1 (stereo not drawn)	-4%	1%	6%	13µM*	-6%	0%	21%	11%	4%	1%	0%
CCOC(=O)COc1ccc(CC)cc1C(=O)c1ccn2nc(-c3ccc(Cl)cc3)cc2n1	nt	nt	-4%	nt	-1%	nt	nt	nt	nt	nt	nt
Oc1ccc(NCc2ccc(OCc3ccccc3)cc2)cc1	-35%	-10%	?	?	-2%	0%	nt	nt	nt	nt	nt
CSc1nc(-c2ccco2)nn1S(=O)(=O)c1ccccc1	-7%	nt	nt	11%	-7%	5%	nt	nt	nt	nt	nt
O=[N+]([O-])c1ccc(Sc2cccc[n+]2[O-])c2nonc12	-25%	10µM*	18µM*	0.35µM*	-10%	?	2µM*	2.2µM*	6.3µM*	16µM*	6.3µM*
COc1cc(C(=O)Nc2ccc(O)cc2)ccc1OC(C)=O	-16%	1%	0%	-1%	0%	?	nt	nt	nt	nt	nt
N#Cc1c(-c2cccc(Br)c2)cc(-c2ccco2)[nH]c1=O	-43%	5%	1%	-11%	-11%	1%	nt	nt	nt	nt	nt
C/C(CC(=O)Nc1ccccn1)=N\NC(=O)C(=O)Nc1cccc(C)c1	-33%	-11%	2%	-1%	3%	-7%	nt	nt	nt	nt	nt
O=C1CN(C(=S)NC(=O)c2ccccc2[N+](=O)[O-])CCN1	-8%	13%	4%	11µM*	2%	-13%	?	-7%	0%	8%	12%
